The panel holds about 83,000 compounds, 20% with a hit somewhere; the sample as a whole holds those more often.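 Step 1: grow cells in 96-well plates. Step 2: add test compound at a single concentration. Step 3: incubate 48 h. Step 4: record percent growth.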 Unmarked numbers belong to inactive results. The source made the active and inactive calls. The calls were made as follows: active = growth percent below 10; inactive = the rest.
Each molecule was assayed on DU-145 prostate (assay: NCI-60 one-dose screen, 48 h (100 = growth as untreated, 0 = no growth, -100 = all killed)). Settings: 10 µM unless noted.
For `C=CC(=O)Nc1cc(Nc2nccc(-c3cn(C)c4ccccc34)n2)c(OC)cc1N(C)CCN(C)C`, the growth was 9.23% (active). `C/C=C/C=N/NC(=S)Nc1ccccc1` showed a growth of 104%. In the case of `CN1CC[C@H](c2c(O)cc(O)c3c(=O)cc(-c4ccccc4Cl)oc23)[C@H](O)C1`, the growth is reported as 9.08% (active). Work on `CCc1nc(C(N)=O)c(Nc2ccc(N3CCC(N4CCN(C)CC4)CC3)c(OC)c2)nc1NC1CCOCC1` yielded a growth of 45.1%. For `C=CC(=O)N1CCC[C@H](n2c(=O)n(-c3ccc(Oc4ccccc4)cc3)c3c(N)ncnc32)C1`, the growth was 62.4%. For `COCCN1CCN(Cc2ccc(-c3n[nH]c4c3C(=O)c3c(NC(=O)NN5CCOCC5)cccc3-4)cc2)CC1`, the growth was 4.89% (active). `CC(C)(C)c1ccc(Cn2cc(CSc3nc4ccccc4s3)nn2)cc1` was tested, and the growth was 115%. Work on `COc1ccc(-c2ccc3c(N4CCOC[C@@H]4C)nc(N4CCOC[C@@H]4C)nc3n2)cc1CO` yielded a growth of 11.6%. In the case of `COc1cc(N2CCC(N3CCN(C)CC3)CC2)ccc1Nc1ncnc(Nc2ccccc2S(=O)(=O)C(C)C)n1`, the growth is reported as 100%. In the case of `COc1cccc(NC(=O)Nc2ccc(Nc3ncnc4sc5c(c34)CCN(C(=O)CCl)C5)cc2)c1`, the growth is reported as 118%. `O=C(Nc1cnn2ccc(N3CCC[C@@H]3c3cc(F)ccc3F)nc12)N1CC[C@H](O)C1` gave a growth of 110%. Work on `CC(=O)NCC(=O)N1[C@@H]2CC[C@H]1c1ccc(Nc3ncc(C(F)(F)F)c(NC4CCC4)n3)cc12` yielded a growth of 41.7% [2.5 µM]. `CO[C@@H](C)Cn1c(=O)n(C)c2cnc3ccc(-c4cncc(C(C)(C)O)c4)cc3c21` showed a growth of 13%. Work on `C[C@@H](Oc1cc(C(=O)Nc2ccc(C(=O)N3CCN(C)CC3)cc2)nnc1N)c1c(Cl)ccc(F)c1Cl` yielded a growth of 84.7%. `COc1ccc(-c2cnc(-c3ccc(Cl)cc3)[nH]2)cc1OC` gave a growth of 78.7%. Molecule `CC(C)(C)c1nc(-c2cccc(NS(=O)(=O)c3c(F)cccc3F)c2F)c(-c2ccnc(N)n2)s1` has a growth of 105%. `CCN(CC)c1cc2oc3cc(N)cc(=N)c-3nc2cc1C` showed a growth of 85.7%. With `COC(=O)Nc1nc2ccc(C(=O)c3ccc(N(C)C4COC4)cc3)cc2[nH]1` the growth was 12.7%. Molecule `CNC(=O)c1cc(COc2nnc(Nc3ccc(Cl)cc3)c3ccoc23)ccn1` has a growth of 31.9%. `CCN(CCCOc1ccc2c(Nc3cc(CC(=O)Nc4cccc(F)c4)[nH]n3)ncnc2c1)CCOP(=O)(O)O` showed a growth of 88.5%. `COc1cc2nccc(Oc3ccc(NC(=O)Nc4cc(C)on4)c(Cl)c3)c2cc1OC` was tested, and the growth was 31.2%. `CNC(=O)c1cc(Oc2cccc3nc(Nc4ccc(Cl)c(F)c4)ccc23)ccn1` gave a growth of 71.3%. `Cc1nc(NC(=O)N2CCC[C@H]2C(N)=O)sc1-c1ccnc(C(C)(C)C(F)(F)F)c1` gave a growth of 34.1%. `COc1ccc(Nc2ncccc2NC(=O)c2cn(Cc3cccc(Oc4ccccc4)c3)nn2)cc1` gave a growth of 93.4%. `CS(=O)(=O)CCNCc1ccc(-c2ccc3ncnc(Nc4ccc(OCc5cccc(F)c5)c(Cl)c4)c3c2)o1` showed a growth of 12%.

What follows are molecules tested on K-562 leukemia in the same assay as above. Settings: 10 µM unless noted.
With `CN1CCC(COc2cnc(-c3cccc(Cn4nc(-c5cccc(C#N)c5)ccc4=O)c3)nc2)CC1` the growth was 3.04% (active). For `COc1cc(OC)c(/C=C/S(=O)(=O)Cc2ccc(OC)c(NCC(=O)O)c2)c(OC)c1`, the growth was 8.38% (active). `O=C(NOC[C@H](O)CO)c1ccc(F)c(F)c1Nc1ccc(I)cc1F` was tested, and the growth was 29.2%. In the case of `C=CCN1C(=O)c2cccc3c(-c4ccc5c(c4)ncn5C4CCCCC4)ccc(c23)C1=O`, the growth is reported as 26.2%. Work on `Cc1cc(O)cc(-c2c(-c3ccnc(-c4cccnc4)c3)cnn2C)c1` yielded a growth of 57.8%. Molecule `O=[N+]([O-])c1cc(Br)cc2c1[nH]c1ccc(Br)cc12` has a growth of 55.5%. For `COc1cc2ncnc(Oc3cccc(NC(=O)Nc4cc(C(C)(C)C(F)(F)F)on4)c3)c2cc1OC`, the growth was 2.56% (active). In the case of `CCNC(=O)Nc1nc2ccc(Oc3ccnc(C(=O)NC)c3)cc2s1`, the growth is reported as 8.24% (active). `COc1cccc2cc(-c3nc(C4CCC(C(=O)O)CC4)n4ncnc(N)c34)[nH]c12` (stereo not drawn) gave a growth of 14%. With `CN1CCN(c2nc(C3=C(c4c[nH]c5ccccc45)C(=O)NC3=O)c3ccccc3n2)CC1` the growth was 66.5%. Work on `Cc1cc2c(F)c(Oc3ncnn4cc(OC[C@@H](C)OC(=O)[C@H](C)N)c(C)c34)ccc2[nH]1` yielded a growth of 41.5%. With `S=C(NCc1ccc2c(c1)OCO2)N1CCN(c2ncnc3c2oc2ccccc23)CC1` the growth was 19.4%. `C=C1CC[C@@H]2[C@](C)(COC(C)=O)[C@H](OC(C)=O)CC[C@@]2(C)[C@@H]1C/C=C1/C(=O)OC[C@H]1OC(C)=O` showed a growth of 11.1%. With `C=CC(=O)Nc1cc(Nc2nccc(-c3cn(C)c4ccccc34)n2)c(OC)cc1N(C)CCN(C)C` the growth was -40.1% (active). `C/C=C/C=N/NC(=S)Nc1ccccc1` gave a growth of 88.9%. For `CN1CC[C@H](c2c(O)cc(O)c3c(=O)cc(-c4ccccc4Cl)oc23)[C@H](O)C1`, the growth was 6.14% (active). With `CCc1nc(C(N)=O)c(Nc2ccc(N3CCC(N4CCN(C)CC4)CC3)c(OC)c2)nc1NC1CCOCC1` the growth was 16.1%. `C=CC(=O)N1CCC[C@H](n2c(=O)n(-c3ccc(Oc4ccccc4)cc3)c3c(N)ncnc32)C1` gave a growth of 66.7%. With `COCCN1CCN(Cc2ccc(-c3n[nH]c4c3C(=O)c3c(NC(=O)NN5CCOCC5)cccc3-4)cc2)CC1` the growth was -0.714% (active). In the case of `CC(C)(C)c1ccc(Cn2cc(CSc3nc4ccccc4s3)nn2)cc1`, the growth is reported as 95.6%. In the case of `COc1ccc(-c2ccc3c(N4CCOC[C@@H]4C)nc(N4CCOC[C@@H]4C)nc3n2)cc1CO`, the growth is reported as 12.8%. `COc1cc(N2CCC(N3CCN(C)CC3)CC2)ccc1Nc1ncnc(Nc2ccccc2S(=O)(=O)C(C)C)n1` showed a growth of 94%. `COc1cccc(NC(=O)Nc2ccc(Nc3ncnc4sc5c(c34)CCN(C(=O)CCl)C5)cc2)c1` was tested, and the growth was 91.3%. In the case of `O=C(Nc1cnn2ccc(N3CCC[C@@H]3c3cc(F)ccc3F)nc12)N1CC[C@H](O)C1`, the growth is reported as 74.8%. Molecule `CC(=O)NCC(=O)N1[C@@H]2CC[C@H]1c1ccc(Nc3ncc(C(F)(F)F)c(NC4CCC4)n3)cc12` has a growth of 44.8% [2.5 µM]. `CO[C@@H](C)Cn1c(=O)n(C)c2cnc3ccc(-c4cncc(C(C)(C)O)c4)cc3c21` was tested, and the growth was 14.8%. Molecule `C[C@@H](Oc1cc(C(=O)Nc2ccc(C(=O)N3CCN(C)CC3)cc2)nnc1N)c1c(Cl)ccc(F)c1Cl` has a growth of 28.7%. Molecule `COc1ccc(-c2cnc(-c3ccc(Cl)cc3)[nH]2)cc1OC` has a growth of 115%. Work on `CC(C)(C)c1nc(-c2cccc(NS(=O)(=O)c3c(F)cccc3F)c2F)c(-c2ccnc(N)n2)s1` yielded a growth of 50.8%. `CCN(CC)c1cc2oc3cc(N)cc(=N)c-3nc2cc1C` was tested, and the growth was 24.9%. `COC(=O)Nc1nc2ccc(C(=O)c3ccc(N(C)C4COC4)cc3)cc2[nH]1` was tested, and the growth was 7.83% (active). With `CNC(=O)c1cc(COc2nnc(Nc3ccc(Cl)cc3)c3ccoc23)ccn1` the growth was 69.7%. For `CCN(CCCOc1ccc2c(Nc3cc(CC(=O)Nc4cccc(F)c4)[nH]n3)ncnc2c1)CCOP(=O)(O)O`, the growth was 48.4%. For `COc1cc2nccc(Oc3ccc(NC(=O)Nc4cc(C)on4)c(Cl)c3)c2cc1OC`, the growth was 5.94% (active). `CNC(=O)c1cc(Oc2cccc3nc(Nc4ccc(Cl)c(F)c4)ccc23)ccn1` was tested, and the growth was 83.8%. Molecule `Cc1nc(NC(=O)N2CCC[C@H]2C(N)=O)sc1-c1ccnc(C(C)(C)C(F)(F)F)c1` has a growth of 80.9%. `COc1ccc(Nc2ncccc2NC(=O)c2cn(Cc3cccc(Oc4ccccc4)c3)nn2)cc1` gave a growth of 73.8%. For `CS(=O)(=O)CCNCc1ccc(-c2ccc3ncnc(Nc4ccc(OCc5cccc(F)c5)c(Cl)c4)c3c2)o1`, the growth was -22.7% (active).

Source: PubChem BioAssay (NCI)
